Assay results as given in the supplement of paper PMC6555819.

Assays:
Assay in all cases: PBM binding z-score (relative to random genomic background probes); higher = stronger binding; sequences stand for … in GC…GCGATTGACAGCGTAGAATGAAGG
[1] = system: RARb homodimer (NR concentration 270 nM)
Summary of the method: (§1)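 Antibodies against each partner of ligand-free nuclear receptor dimers (one per run) detected binding on custom Agilent 4×180K protein-binding microarrays after 1 h incubation. The double-stranded probes had 34-nt variable regions carrying direct-repeat seeds, single-nucleotide variants, half-site ablations and random human genomic background sequences. Binding z-scores, from regression-normalized fluorescence, use the random background probes as reference.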

[2] = system: RARg:RXRa (NR concentration 270 nM, RXRa partner concentration 90 nM)
Summary of the method: as §1

[3] = system: RARg homodimer (NR concentration 270 nM)
Summary of the method: as §1

[4] = system: RXRa DBDmut IVT, anti-RXR (DBD mutation: RXRa K156A/R161A, NR concentration 90 nM)
Summary of the method: as §1

[5] = system: RXRa homodimer (NR concentration 180 nM)
Summary of the method: as §1

[6] = system: THRa:RXRa (NR concentration 90 nM, RXRa partner concentration 90 nM)
Summary of the method: as §1

[7] = system: THRa homodimer (NR concentration 90 nM)
Summary of the method: as §1

[8] = system: VDR:RXRa (NR concentration 270 nM, RXRa partner concentration 90 nM)
Summary of the method: as §1

[9] = system: VDR homodimer (NR concentration 270 nM)
Summary of the method: as §1

Row | Sequence | PBM binding z-score [1] | PBM binding z-score [2] | PBM binding z-score [3] | PBM binding z-score [4] | PBM binding z-score [5] | PBM binding z-score [6] | PBM binding z-score [7] | PBM binding z-score [8] | PBM binding z-score [9]
1 | AGTGAAAGTTCATCTAGGTAACGTAAGATATGCT | 3.66 | 5.08 | 5.81 | 4.66 | 4.44 | 3 | 0.263 | 4.97 | 5.43
2 | CCTACCGGGCCATCAGGTCATTGATATCAACGTT | 2.68 | 2.12 | 2.18 | -0.283 | 1.28 | 3.19 | 3.37 | 1.83 | 1.78
3 | GCTGCTAGGTCCACTGATGGTCAGCTAAAGCTCG | 0.602 | -0.251 | -0.0766 | 0.741 | -0.741 | -0.256 | -0.767 | -0.609 | -0.434
4 | CGTCAAAGTTCAAGGTAACGGAACAGAAAGCAGC | 3.7 | 5.46 | 6.41 | 4.07 | 4.74 | 2.84 | 1.14 | 3.63 | 2.84
5 | GCGAATGGGGCAAAGCAGGTTACCATAAGGTTGG | 1.06 | 0.565 | 0.52 | -0.201 | 0.442 | 3.12 | 0.0667 | 0.361 | -0.552
6 | AGAACGAGGGCAATAAGTTGATAGCACGGGTGGC | 1.11 | 1.23 | 1.56 | 1.9 | 0.767 | 0.873 | -0.185 | 3.26 | 2.26
7 | CCTAGTTGGTCAAGAGGTCACACACCGGATATGA | 5.08 | 6.18 | 5.31 | 1.37 | 6.37 | 4.15 | 2.75 | 4.64 | 3.07
8 | CAAACTAGGTCAGGAAAGGTCAAAGTCGAATGAC | 5.66 | 6.84 | 7.48 | 1.51 | 6.81 | 4.74 | 1.62 | 6.31 | 3.13
9 | TCTATTAGTTGATTAGGGCAACTGAAACAGCGGA | 0.795 | 0.45 | 0.804 | 0.885 | 0.275 | 0.533 | 0.295 | 0.717 | 0.318
10 | AGTCAAAGTTCATCTAAGTAACGTAAGATATGCT | 3.78 | 5.58 | 6.53 | 4.81 | 5.21 | 2.57 | -0.213 | 4.76 | 4.88
11 | CCTACTGGGCCACCAGGTCATTGATATCAACGTT | 2.62 | 2.19 | 2 | -0.211 | 1.43 | 2.94 | 2.63 | 1.97 | 1.77
12 | TTACCAAGGTGAGCTCAGGTCGTTGATCCAACTC | 1.03 | 0.577 | 0.405 | -0.211 | 0.652 | 4.12 | 1.43 | 1.81 | 0.416
13 | CAGCCTAGATCAGGGCCAGTATAGGAGGAACGTT | -0.147 | -0.262 | -0.227 | -0.728 | -0.559 | -0.634 | -0.417 | -0.746 | -0.384
14 | ATCTCTAGGTCAAGATAGTTCAGTGAATGCAAAT | 3.89 | 4.63 | 5.48 | 1.58 | 3.14 | 3.35 | 1.71 | 4.44 | 1.73
15 | AATATAGGGTCATCGTAGGCCAGAGTACGCACAG | 3.83 | 5.9 | 5.5 | 3.83 | 6.83 | 4.67 | 2.3 | 5.22 | 3.76
16 | CCTACTTGGTCAGGAGGTCACACACCGGATATGA | 4.48 | 4.98 | 4.1 | 0.751 | 5.02 | 3.59 | 2.33 | 3.89 | 2.54
17 | ATCGAAAGGGCGAGGTGAGTATAGAGAAAGGGAA | 1.45 | 1.48 | 1.58 | -0.127 | 0.756 | 1.63 | 0.413 | 0.361 | -0.029
18 | GCTATTAGTTGAAAGGGCAACCCAATGATTCTCG | 1.98 | 1.31 | 1.34 | 1.09 | 1.3 | 0.458 | -0.122 | 0.662 | 0.235

Row | Sequence | PBM binding z-score [1] | PBM binding z-score [2] | PBM binding z-score [3] | PBM binding z-score [4] | PBM binding z-score [5] | PBM binding z-score [6] | PBM binding z-score [7] | PBM binding z-score [8] | PBM binding z-score [9]
19 | CCGACAGGGGCATAAGGTTACCATAAGCCAGCCC | 2.13 | 2.36 | 1.62 | 0.428 | 2.01 | 2.43 | 1.43 | 1.1 | 0.293
20 | ACTATTTGTTGACTTAGGGCAACCGATACGACGC | 1.01 | 0.754 | 1.08 | 0.742 | 0.588 | 1.12 | 0.816 | 0.227 | 0.486
21 | TTACCAAGGTGAGCTGAGATCGTTGATCCAACTC | -0.439 | -0.0165 | 0.151 | -1.09 | -0.0334 | 1.1 | -0.431 | -0.473 | -0.976
22 | CTCGAAAGGTCGTTCTCAGGTGAGTATACCAAAC | 2.86 | 5.28 | 3.33 | 3.44 | 4.39 | 4.46 | 1.46 | 3.95 | 2.59
23 | AGTCAAAGTTCAGGACGAGGTAACGTAAAGCACG | 3.25 | 4.81 | 4.53 | 2.83 | 2.9 | 3.87 | 1.81 | 2.85 | 2.08
24 | GCGACTGGGGCGAAGCAGGTTACCATAAGGTTGG | 0.22 | -0.0926 | -0.296 | -1.11 | 0.0577 | 1.5 | -0.185 | -0.549 | -0.569
25 | AGTCAAAGTTCACTAGGGAACGTAAGATTCAGCT | 3.65 | 4.75 | 5.65 | 4.23 | 3.67 | 2.05 | -0.852 | 3.85 | 3.23
26 | CGAACTAGGTCTGAACAGGACAGTGAAGGATGAT | 0.0456 | 0.195 | 0.136 | -0.233 | 0.134 | 0.536 | -0.761 | -0.557 | -0.4
27 | TTACCAAGGTGAAAGGTTGTTGATGCACGCCTTG | 0.999 | 1.65 | 0.911 | 0.0428 | 2.58 | 2.15 | 0.748 | 1.15 | 0.0809
28 | CCTAGCAGGCCAATTTGGGTCACTCAAGGCTTGA | 2.08 | 0.9 | 1.21 | 0.0247 | 0.826 | 3.86 | 0.606 | 0.482 | -0.23
29 | TCTAGCAGGCCACAGGGTCACTCAAGAGGTACGG | 3.28 | 3.5 | 2.75 | 0.4 | 3.39 | 2.94 | 1.16 | 2.93 | 2.07
30 | GCTGCTAGGTCAGTTTGGTCAGCTAACGGGTACG | 2.43 | 2.29 | 3.29 | 0.863 | 0.8 | 1.36 | 0.147 | 0.529 | 0.564
31 | GATACAGGGTCAAGGCCACAGTACGCGTATTGAT | 3.85 | 5.44 | 5.11 | 2.15 | 5.9 | 3.69 | 1.85 | 4.2 | 1.84
32 | TCGAGTTGGTTAGTCGGGGCATTCAGCCAACATA | 0.0639 | -0.34 | -0.804 | 1.41 | -0.355 | 0.331 | -0.0261 | 0.43 | 0.871
33 | TCGAGTAGCTTACCAATGGGGCATTCAGCTTTCT | -0.454 | -0.745 | -0.826 | 0.345 | -0.307 | -1.44 | -0.855 | -0.487 | -0.692
34 | CCTATTAGTTTACCATAAGGGCAACCGAAGCTCG | 1.96 | 1.14 | 1.1 | 0.915 | 0.566 | 2.06 | 1.39 | 0.484 | 1.03
35 | TAGCCTAGGTCATTGGGCCATTATAGTACGCATC | 3.07 | 4.19 | 4.28 | 1.85 | 2.96 | 3.07 | 1.24 | 2.54 | 1.44
36 | TCTTGTAGATCAAGCAGGTTAAGAACGCCTGAGT | 0.231 | 0.0271 | -0.224 | 0.465 | 0.465 | 0.437 | -0.161 | 0.768 | 0.189
